An excerpt weighted towards active compounds, which were near 21% of everything screened.
SARS PLpro yeast = qHTS of Yeast-based Assay for SARS-CoV PLP; AID 485353, 2010; actives 0.19% (n = 330,000); Potency, µM (top dose mostly 32.9 µM), for the others: top-dose activity, positive = growth rescue, hits mostly activators; S. cerevisiae expressing SARS-CoV PLpro, growth rescue; further: potency means the concentration at half of the fitted maximal effect; 0% is about no effect; nearly all actives have a fitted effect of over 55% in size
Cycloheximide cs = Cycloheximide Counterscreen for Small Molecule Inhibitors of Shiga Toxin; max response, %; cell reporter, cycloheximide protein synthesis inhibition counterscreen; AID 2314, 2010; actives 12% (n = 300,000); in the data active means max response mostly above about 13%, no sharp cut-off; inactive means mostly below about 14%; further: read at 38.3 µM for the half of the compounds with a filed dose; 0% is about no effect
Pf growth 48h = Primary qHTS for delayed death inhibitors of the malarial parasite plastid, 48 hour incubation; actives 5.9% (n = 310,000); P. falciparum luciferase growth in erythrocytes, 48 h; AID 504832, 2011; Potency, µM (titrated, usually from 28.7 µM), inactives show at the highest dose activity change, negative = inhibition, actives largely listed as inhibitors; active means well fitted inhibition curve with a large enough effect; inconclusive means small, poorly fitted or top-dose-only effect, or another doubt; inactive means no such curve, though single readings can be large or run the other way; further: potency means the concentration at half of the fitted maximal effect; on the % scale 0 is the no-effect control and ±100 the full control effect
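Read-out is firefly luciferase luminescence from an integrated reporter in P. falciparum, so falling signal marks reduced parasite growth. Infected erythrocytes were at 2% hematocrit and 0.1% parasitemia (final) in Albumax-supplemented RPMI 1640.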
NS1 inh = qHTS Assay for Inhibitors of Influenza NS1 Protein Function; Potency, µM (top dose mostly 46.1 µM), for inactives: at the top dose activity, positive = more growth; actives 0.4% (n = 270,000); further: potency means the concentration at half of the fitted maximal effect; actives are rising curves; nearly all actives have a fitted effect of over 50% in size
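A cell-based growth assay was used: compounds that relieve NS1-induced slow growth of budding yeast raise OD600. Assay medium was yeast nitrogen base with ammonium sulphate and -URA supplement, pH 6.0, with 2% galactose.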
Pf growth 96h = Primary qHTS for delayed death inhibitors of the malarial parasite plastid, 96 hour incubation. Potency, µM (doses to about 28.7 µM), without a hit: top-dose activity change, negative = inhibition, hits mostly inhibitors. P. falciparum luciferase reporter growth, 96 h. actives 6.9% (n = 320,000); active means well fitted inhibition curve with a large enough effect; inconclusive means small, poorly fitted or top-dose-only effect, or another doubt; inactive means no such curve, though single readings can be large or run the other way; further: potency means the concentration at half of the fitted maximal effect; on the % scale 0 is the no-effect control and ±100 the full control effect
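Cell-based qHTS: luciferase-tagged P. falciparum in erythrocytes (2% hematocrit, 0.05% parasitemia final) incubated with compounds for 96 hours, 37 C, 5% CO2; luciferase detection reagent then added and luminescence measured.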
Shiga inhibitor = A qHTS for Small Molecule Inhibitors of Shiga Toxin; Vero cells, Shiga toxin protein synthesis inhibition reporter; inhibition, % at 38.7 µM; actives 9.2% (n = 290,000); in the data active means inhibition mostly above about 28%, no sharp cut-off; inactive means mostly below about 43%; further: 0% is about no effect
NS1 inh valid = Assay for Inhibitors of Influenza NS1 Protein Function: Hit Validation; AID 492980, 2010; activity change, negative = inhibition, % at 32.9 µM; influenza NS1 function cell assay, 15-point titration; 1,400 tested, under 10 active; shares compounds with NS1 inh; further: 0% is about no effect
Flu PR8 replic = Assay for Inhibitors of Influenza NS1 Protein Function: Influenza virus replication assay in MDCK cells infected with virus A/PR/8/34. shares compounds with NS1 inh. MDCK infected influenza A/PR/8/34, virus titer TCID50; active compounds read low. virus titer (log TCID50), log10 TCID50 at 5 µM. actives 30% (n = 95). AID 504647, 2011; call rule not given here
* marks the source's active call; other numbers are inactive results; ? = inconclusive; · = no result shown; ! = repeats disagree; [ ] = another dose, or the depositor's remark. Unless noted, the call rests on the fitted dose curve.

SMILES	SARS PLpro yeast	Cycloheximide cs	Pf growth 48h	NS1 inh	Pf growth 96h	Shiga inhibitor	NS1 inh valid	others
Cc1ccc(-n2cc(-c3ccc([N+](=O)[O-])cc3)[nH]c2=S)c(C)c1	4%	3	?	6.3µM*	-101%	13	-32
COc1cc(C2C3C(=O)N(Cc4ccccc4)C(=O)C3ON2c2ccccc2)cc(OC)c1OC (stereo not drawn)	2%	-3	?	11µM*	?	-20	?
Cc1sc2nc(CN(Cc3cccs3)C(=O)NC3CCCCC3)[nH]c(=O)c2c1C	-10%	2	?	0.45µM*	-4%	-17	?
COc1ccc(CNn2c(C)nc3ccccc3c2=O)cc1	9%	2	2%	-49%	-2%	23	·
O=C(Nc1ccc2c(c1)CCC2)c1cc(S(=O)(=O)Nc2ccc(F)cc2)c(Cl)cc1Cl	-9%	19*	-13%	14µM*	?	29	27	Flu PR8 replic=8
O=C(Cn1cc(/C=N/NC(=O)c2cccc3ccccc23)c2ccccc21)Nc1ccc(F)cc1	0%	4	?	10µM*	?	13	8
CN1CCN(C(=S)NC(=O)/C=C/c2cccc3ccccc23)CC1	-1%	-1	4%	4%	13%[5.75 µM]	13	·
Cc1c(-c2ccc(Cl)cc2)[n+](=O)c(-c2ccccc2)cn1[O-]	1%	-2	36%	0%	43%	9	·
Cc1ccc(NC(=O)C2CCCN(S(=O)(=O)c3cnc[nH]3)C2)c(Br)c1 (stereo not drawn)	-1%	0	19%	2µM*	22%	-2	1
Cc1nc(NC2=NCN(Cc3ccccc3)CN2)nc2ccccc12	-5%	1	?	0%	-14%	-9	·
CCCCCCN(C(=O)CCCCCN1C(=O)NC(c2ccc(-c3ccccc3)cc2)C(C(=O)OCc2ccccc2)=C1C)C(C(=O)NCCCC)c1ccc(OCC(=O)OC)c(C(=O)OC)c1 (stereo not drawn)	2%	-7	2.3µM*	11µM*	2.6µM*	-1	-25
CCCCC(=O)Nc1ccc2c(c1)nc1n2CCSC1	-12%	27*	134%	8.9µM*	·	65*	-12
Cc1ccccc1Nc1nnc(C)c(=O)n1N	10%	-5	0%	1.8µM*	?	26	2
CCOc1cc(/C=C2\N=C(C)OC2=O)cc(Br)c1OCC(=O)OC	-2%	0	?	?	?	-9	-35
Cc1ccc(N2C(=O)CC(=O)NC2=O)cc1Cl	5%	2	9%	10µM*	?	-1	20
COc1cc(/C=C2\C(=O)NC(=O)N(c3ccccc3)C2=O)cc(OC)c1OC	11%	1	16%	7.9µM*	?	36	11
O=C(CNC(=O)c1ccc(Cl)cc1)NC(CO)c1ccccc1 (stereo not drawn)	-1%	-2	-7%	1%	9%	-6	·
O=C1CN(C(=O)COC(=O)c2ccc(N3CCCCCC3)c([N+](=O)[O-])c2)c2ccccc2N1	-4%	-3	?	10µM*	6.6µM*	-8	21
CC1(C)Cc2c(C#N)c(N3CCN(C(=O)c4ccccc4)CC3)nc(-c3ccco3)c2CS1	0%	-1	?	8.9µM*	?	-4	-35
CCCCn1c(C)cc2cc(O)ccc21	-9%	7	?	10µM*	18%	-22	?
CC1=NN(c2ccc(C(=O)OC(C)C)cc2)C(=O)/C1=C\C=C\c1ccco1	?	3	2.9µM*	11µM*	?	12	3
CCC(C)[C@H](NC(=O)NCc1cccc(OC)c1)C(=O)OC (stereo partly drawn)	13%	3	48%	2.2µM*	21%	29	-9
CC1(C)C(=O)C2(C(=O)NCc3ccccc3)CCC1C2 (stereo not drawn)	1%	-2	0%	20µM*	·	-6	1
COc1ccc(N(CCC#N)C(=O)/C(C#N)=C/c2cccs2)cc1	1%	20	?	·	4%	14	·
O=S(=O)(Nc1cccc(-c2cn3cccnc3n2)c1)c1ccc(-c2ccccc2)cc1	-1%	6	20%	11µM*	82%	-8	24
SMILES	SARS PLpro yeast	Cycloheximide cs	Pf growth 48h	NS1 inh	Pf growth 96h	Shiga inhibitor	NS1 inh valid	others
CCOc1ccc(N2C(=O)/C(=C\c3ccccc3OC)S(=O)(=O)C2c2cccc([N+](=O)[O-])c2)cc1 (stereo not drawn)	1%	-1	-1%	11µM*	?	-9	-34
CCCN(CCC)C1=N/C(=C\c2ccco2)C(=O)N1c1ccccc1	0%	14	·	1.1µM*	-15%	-5	0
COC(=O)/C=c1/sc2n(c1=O)CCN=2	-7%	-4	-3%	-1%	16%	-7	·
CN(CCC(=O)O)C1=Nc2ccc(Cl)cc2C(c2ccccc2)=[N+]([O-])C1	·	·	·	-3%	·	·	·
O=C(NCCNC(=O)c1ccc(Br)o1)c1cccnc1	-4%	-1	13%	10%	-28%	-3	·
Cc1ccc(C(=O)N/C(=C\c2ccc(-c3ccc(Br)cc3)o2)C(=O)NC2CCS(=O)(=O)C2)cc1 (stereo not drawn)	-10%	-2	-5%	?	-12%	10	3
Cc1ccc(N(CC(=O)NN=C2CCN(C)CC2)S(=O)(=O)c2ccccc2)c(C)c1	4%	0	-7%	4.5µM*	44%	9	27
NC(=O)[C@H]1CC2(CC(c3cccc(NC(=O)CC(c4ccccc4)c4ccccc4)c3)=NO2)CN1C(=O)CC(c1ccccc1)c1ccccc1 (stereo partly drawn)	2%	-4	12µM*	7.1µM*	?	-3	12	Flu PR8 replic=8
CN1C(=O)C(O)(c2sc(N)nc2-c2ccccc2)c2ccccc21 (stereo not drawn)	1%	-1	·	-6%	·	18	·
COc1cc(NC(=O)CCCNC(=O)Cn2cnc3sc(C)c(C)c3c2=O)cc(OC)c1OC	5%	-4	-4%	-1%	0%	-2	·
CC(Sc1nc(N)cc(=O)[nH]1)C(=O)Nc1cccc(Cl)c1 (stereo not drawn)	7%	4	2%	10µM*	-10%	-12	7

Source: PubChem BioAssay (National Center for Advancing Translational Sciences (NCATS))
